# A selection: hits, their analogues and other compounds. The true share with any hit is near 3.5%.
# GDH-TPI counter-1: GDH-TPI coupling enzyme inhibitors, primary screen, artefact control for M. tuberculosis FBA inhibitor project, biochemical, absorbance, full deck | AID 588335, 2011 | inhibition, % at 4.8 µM | hit rate 1.2% among 360,000 | GDH-TPI coupled enzyme counterscreen, NADH absorbance; in the data active = inhibition above about 30%;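 note: 0% = DMSO wells and 100% = wells lacking the enzyme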
# Mtb hypoxia inh: PubChem AID 1159583 | M. tuberculosis hypoxia-regulated fluorescent reporter, fluorescence | hit rate 0.1% among 300,000 | fluorescence inhibition, % (concentration not given with the values); in the data active = fluorescence inhibition mostly above about 23%, no sharp cut-off; inactive = mostly below about 17%
# Mtb UGM inh: M. tuberculosis UGM enzyme inhibitors, primary screen, biochemical, fluorescence polarization, single point | purified UGM, fluorescence polarization probe displacement | inhibition, % at 10 µM | hit rate 0.06% among 320,000 | AID 504406, 2011; in the data active = inhibition above about 10%, passing the limit was not always enough
# Target sequence (P9WIQ1 whole entry, looked up): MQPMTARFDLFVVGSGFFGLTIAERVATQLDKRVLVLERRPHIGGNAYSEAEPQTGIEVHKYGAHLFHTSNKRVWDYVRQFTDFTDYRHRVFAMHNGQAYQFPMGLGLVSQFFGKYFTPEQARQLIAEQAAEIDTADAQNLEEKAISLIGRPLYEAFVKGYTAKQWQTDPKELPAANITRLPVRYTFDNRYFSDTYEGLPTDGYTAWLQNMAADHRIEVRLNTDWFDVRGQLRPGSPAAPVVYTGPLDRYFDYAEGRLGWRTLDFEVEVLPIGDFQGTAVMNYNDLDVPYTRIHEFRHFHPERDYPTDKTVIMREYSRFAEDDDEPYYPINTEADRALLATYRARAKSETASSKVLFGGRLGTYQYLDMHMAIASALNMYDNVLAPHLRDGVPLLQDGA
# Rv3671c protease: Rv3671c serine protease inhibitors, primary screen, biochemical, fluorescence polarization, M. tuberculosis H37Rv; inhibition, % at 5.96 µM; hit rate 0.048% among 320,000; P9WHR9; in the data active = inhibition above about 38%;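 note: extracellular domain of Rv3671c used as enzyme; 0% = enzyme with DMSO and 100% = no enzyme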
# Mtb FBA inh: Mtb FBA enzyme inhibitors, primary screen, biochemical, fluorescence, strain H37Rv; Fructose-bisphosphate aldolase (Mycobacterium tuberculosis (strain ATCC 25618 / H37Rv)), …; purified M. tuberculosis FBA, fluorescence read-out; inhibition, % at 1 µM; hit rate 2.3% among 360,000;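 note: 0% = vehicle and 100% = reference inhibitor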
# Target sequence (P9WQA3 whole entry, looked up): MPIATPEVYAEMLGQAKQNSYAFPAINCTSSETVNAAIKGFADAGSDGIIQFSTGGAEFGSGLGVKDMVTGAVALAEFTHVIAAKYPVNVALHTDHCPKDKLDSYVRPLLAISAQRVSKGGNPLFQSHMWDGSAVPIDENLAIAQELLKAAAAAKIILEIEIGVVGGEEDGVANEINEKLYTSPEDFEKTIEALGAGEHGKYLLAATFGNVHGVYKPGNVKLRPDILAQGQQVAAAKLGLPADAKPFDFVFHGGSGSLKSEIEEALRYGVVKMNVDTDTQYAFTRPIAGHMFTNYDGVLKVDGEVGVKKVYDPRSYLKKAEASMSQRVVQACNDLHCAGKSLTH
# FadD28 FP inh: inhibitors of FadD28 bisubstrate probe binding, primary screen, biochemical, fluorescence polarization, single point. Mycobacterium tuberculosis FadD28 fatty-acid-AMP ligase. inhibition, % at 12.5 µM. hit rate 0.22% among 360,000; in the data active = inhibition above about 8.5%, passing the limit was not always enough
# Mtb FBA confirm: M. tuberculosis aldolase blockers, biochemical, fluorescence, strain H37Rv, confirmation | inhibition, % at 1 µM | purified M. tuberculosis FBA, fluorescence read-out | hit rate 78% among 5,600 | shares compounds with Mtb FBA inh;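 note: 0% = vehicle wells and 100% = reference inhibitor wells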
# GDH-TPI counter-2: GDH-TPI coupling enzyme inhibitors, artefact control for M. tuberculosis FBA inhibitor project, biochemical, fluorescence, high throughput. shares compounds with Mtb FBA inh. GDH-TPI coupled enzyme counterscreen. inhibition, % at 1 µM. hit rate 81% among 5,600. AID 652141, 2013; in the data active = inhibition above about 10%
# GDH-TPI DR: GDH-TPI coupling enzyme inhibitors, dose response, artefact control for M. tuberculosis FBA inhibitor project, biochemical, fluorescence, IC50; hit rate 79% among 170; GDH-TPI coupled enzyme assay, artifact counterscreen; IC50, µM; shares compounds with Mtb FBA inh; call rule not given here
# * marks the source's active call; other numbers are inactive results; ? = inconclusive; . = no result given; + = active, no number. Cut-off read from the data, not from the text of the source, unless noted: active = inhibition above about 27%; inactive = the rest.
SMILES,GDH-TPI counter-1,Mtb hypoxia inh,Mtb UGM inh,Rv3671c protease,Mtb FBA inh,FadD28 FP inh,Mtb FBA confirm,GDH-TPI counter-2,others
CCCCn1nc2cc(C(=O)NCC3CCCO3)ccc2c1OCC (centres undefined),.,4.5,.,.,.,.,.,.,
C#CCN1C=CC(=O)[C@@H](OC(=O)Nc2ccc(Br)cc2)[C@H]1c1ccccc1Br,18.8,.,.,.,0.8,-17.1,.,.,
CCOC(=O)c1sc2nc(C)nc(NCc3ccc(F)cc3)c2c1C,14.9,3.5,-1.1,-19.1,41.2*,2.1,44.3*,45.6*,
Cc1ccc2c(c1)C(N1CCCC1=O)CC(c1ccco1)N2 (centres undefined),20.9,.,1.9,-13.8,30.7*,-1.9,5.6,-1.6,
O=CNc1ccc2c3c(cccc13)-c1ccccc1-2,6.8,-1.0,.,.,78.8*,0.3,69.5*,51.5*,
N#Cc1nc(COc2ccccc2Cl)oc1NCc1ccc(F)cc1,0.0,0.9,.,-11.2,-0.2,-2.7,.,.,
CCOC(=O)C1C2COc3ccccc3C2N2C(=O)c3ccc(C)cc3NC(=O)[C@@]12C (some centres undefined),.,2.2,.,.,.,.,.,.,
Cc1cc(C(=O)N/N=C/c2ccccc2Br)no1,9.8,.,-2.4,-6.4,-0.2,-1.4,.,.,
Cc1cccc(NC(=O)COC(=O)c2cc(C)oc2C)c1,0.3,4.1,1.1,1.2,1.8,-0.2,.,.,
O=C(O)CCC(=O)Nc1nc2nc(-c3ccccc3)cc(-c3ccccc3)n2n1,35.9*,.,4.3,-8.8,97.9*,-4.7,84.8*,98.0*,
CCCCCCc1c(C)c2ccc(OCC(=O)N3CCC[C@H]3C(=O)O)c(C)c2oc1=O,27.4,.,-0.3,-2.0,81.0*,-11.2,148.1*,113.2*,
COc1ccc2oc(C(=O)OCC(=O)N3CCN(c4ccccc4)CC3)c(C)c2c1,-10.0,7.4,0.9,-4.7,5.0,-1.1,.,.,
CCc1nnc(NN=Cc2ccc(OC(C)=O)c(OC)c2)n1N,.,6.8,.,.,.,.,.,.,
CCOC(=O)c1nn(-c2ccc3c(c2)OCCO3)cc1O,3.8,13.2,1.6,2.9,30.8*,-0.2,92.8*,64.8*,
COc1ccc(CCNC(=O)COC(=O)c2ccco2)cc1OC,-10.6,13.5,-0.7,-0.5,-11.5,-4.5,.,.,
c1ccc(-c2ccc(-c3n(-c4ccccn4)c4ccccc4[n+]3-c3ccccn3)cc2)cc1,2.2,-5.3,.,.,45.8*,-4.3,189.1*,171.6*,
CC(C)(C)c1ccc(C(=O)Nc2nnc(C3=COCCO3)o2)cc1,4.1,-2.1,-1.9,2.9,-0.1,2.5,.,.,
CCCC(=O)N=C1SC2CS(=O)(=O)CC2N1c1ccc(-c2nc3ccc(C)cc3s2)cc1 (centres undefined),16.3,3.3,-1.3,-6.5,53.2*,-3.6,140.6*,103.0*,
Cc1cccn2c(=O)c3cc(C#N)c(=N)n(CCCN4CCOCC4)c3nc12,1.6,.,?,-6.5,62.1*,0.6,+,+,
CC(=NNC(=O)c1cccc(Cl)c1)c1cccc(NC(=O)c2ccco2)c1,.,5.8,.,.,.,.,.,.,
CCCCN1CC(=O)N2C3c4cc(C)ccc4OCC3C(C(=O)OCC)[C@]2(C)C1=O (some centres undefined),.,7.0,.,.,.,.,.,.,
O=C(NN=Cc1ccc2c(c1)OCO2)c1cccc(NC(=O)c2ccccc2Cl)c1,.,18.3,.,.,.,.,.,.,
CC1CCc2c(sc(Nc3nc4c(F)cccc4s3)c2C(N)=O)C1 (centres undefined),15.0,8.4,-0.5,1.2,27.8*,0.0,113.3*,98.8*,
CC(C)=CCC/C(C)=C/CC/C(C)=C/COc1ccc2ccc(=O)oc2c1,1.7,.,3.3,0.4,30.3*,-2.9,-6.8,-7.7,
COC(=O)CCc1c(C)c(C(=O)c2ccc(F)cc2)c2ccccn12,5.5,8.1,0.2,9.2,2.4,0.4,.,.,
SMILES,GDH-TPI counter-1,Mtb hypoxia inh,Mtb UGM inh,Rv3671c protease,Mtb FBA inh,FadD28 FP inh,Mtb FBA confirm,GDH-TPI counter-2,others
C=CCCC(Cc1ccc(F)cc1)C(=O)OCCNC(=O)C(CC=C)CC(=O)NC(CO)Cc1ccccc1 (centres undefined),.,9.2,.,.,.,.,.,.,
CCNC(=O)/C(C#N)=C/c1c(N2CCN(c3ccccc3)CC2)nc2ccccn2c1=O,9.0,2.4,-2.8,.,49.5*,-1.6,26.6,17.4*,
Cn1c2ccccc2c(=O)c2ccc(C#CC3(N)CCCCC3)cc21,2.6,7.3,-1.3,-1.5,92.4*,-9.2,35.1*,18.9*,
CN(C)CCCn1c2c3ccccc3ccc2c2oc(=O)c3ccccc3c21,6.0,.,.,.,27.0*,-1.2,+,+,
CCNS(=O)(=O)c1ccc2c3c(cccc13)C(=O)N2,19.1,2.5,-0.5,-4.4,65.1*,-2.2,53.4*,38.0*,
CSc1nc2nc(C)cc(-c3ccccc3)n2n1,9.2,-1.2,6.5,-1.6,24.5,-1.3,.,.,
Cc1cc2nc(-c3ccc(SCC(=O)Nc4nccs4)nc3)[nH]c2cc1C,11.5,.,.,.,0.0,-6.2,.,.,
Cc1cccc2nc3ccccc3cc12,-6.9,18.8,-1.3,7.0,32.9*,-4.1,49.5*,33.5*,
COc1ccc(CNC(=O)c2cc3c(=O)n4ccccc4nc3n(Cc3cccnc3)c2=N)cc1,17.7,-8.9,5.6,0.8,7.9,-3.7,.,.,
C(=N\Nc1nc2ccccc2[nH]1)/c1cccc2nccnc12,9.4,.,-4.1,19.1,-3.9,-2.3,.,.,
O=C(NN=Cc1cccc([N+](=O)[O-])c1)C1CC(=O)N(c2ccc(Br)cc2)C1 (centres undefined),.,1.3,.,.,.,.,.,.,
CCOc1ccc(NC(=Nc2nc(C)cc(C)n2)NC(C)=O)cc1,.,3.7,.,.,.,.,.,.,
CCc1cccc2c(C(=O)CSc3nncn3-c3ccccc3OC)c[nH]c12,12.2,-2.5,-2.9,-1.4,2.3,-1.7,.,.,
O=C1C=C(c2cccc(Br)c2)CC(c2ccc3c(c2)OCO3)C1 (centres undefined),.,22.9,.,.,.,.,.,.,
S=c1[nH]nc(-c2ccncc2)n1N=C/C=C/c1ccco1,.,4.0,.,.,.,.,.,.,
COC(=O)c1ccc(C=NNC(=O)CCSc2nc3ccccc3s2)cc1,.,9.4,.,.,.,.,.,.,
Cc1ccc(-n2ncc3c2CCCC3NC(=O)CCc2c(C)noc2C)cc1C (centres undefined),-0.7,-7.4,-4.8,3.2,36.0*,-1.3,+,+,
O=C(Cn1cc(C(F)(F)F)ccc1=O)NN=Cc1ccc(Cl)cc1,.,14.8,.,.,.,.,.,.,
COc1ccc(C2CC(=O)C=C(c3cc4ccccc4s3)C2)cc1OC (centres undefined),.,6.1,.,.,.,.,.,.,
C=CCOc1ccc(CNc2ccc3[nH]c(=O)[nH]c3c2)cc1OC,15.2,3.6,.,.,85.1*,1.4,113.7*,88.0*,
COc1ccc(OC)c(/C=N\NC(=O)c2ccc(-c3ccccc3)cc2)c1,9.9,.,-1.7,.,7.6,-0.2,.,.,
CC(=NNc1nc(N)cc(Cl)n1)c1cccc(N)c1,.,-2.8,.,.,.,.,.,.,

# Screening results deposited in PubChem by several laboratories.
